Laboratory results as given in PubChem BioAssay.
Activity calls are given as the source filed them.

Assays:
[1] = target: Albumin (Bos taurus) (UniProt P02769); experiment: compounds binding labelled BSA control protein – biochemical, small-molecule microarray, Alexa647 label, 635/667 nm fluorescence, artefact control for SMM control protein annotation, profiling panel (AID 1118); conditions: BSA-A647 binding, fluorescence 635 nm, higher = more signal;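 also: score merges 667 nm emission intensity and signal-to-noise per printed compound spot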
Chain of Albumin (Bos taurus) (P02769 whole entry, looked up): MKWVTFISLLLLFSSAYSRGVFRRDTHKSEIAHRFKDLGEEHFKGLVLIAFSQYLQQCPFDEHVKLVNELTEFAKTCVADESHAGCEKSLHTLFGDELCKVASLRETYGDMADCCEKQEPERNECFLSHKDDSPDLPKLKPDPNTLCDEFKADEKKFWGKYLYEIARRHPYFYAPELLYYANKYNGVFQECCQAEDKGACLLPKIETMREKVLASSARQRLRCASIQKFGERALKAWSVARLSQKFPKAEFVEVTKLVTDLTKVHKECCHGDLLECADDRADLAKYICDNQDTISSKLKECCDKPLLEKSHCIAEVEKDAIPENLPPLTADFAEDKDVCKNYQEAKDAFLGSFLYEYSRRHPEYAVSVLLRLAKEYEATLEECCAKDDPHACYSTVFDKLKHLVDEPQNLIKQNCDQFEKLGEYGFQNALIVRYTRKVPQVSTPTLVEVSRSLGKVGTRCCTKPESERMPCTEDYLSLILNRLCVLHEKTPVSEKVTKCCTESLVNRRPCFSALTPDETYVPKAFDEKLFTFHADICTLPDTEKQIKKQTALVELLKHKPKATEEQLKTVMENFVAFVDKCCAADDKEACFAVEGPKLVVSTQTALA

[2] = probe aXIP binding to arrayed compounds – biochemical, NeuroSMM set, 635/667 nm fluorescence, primary screen (AID 1119); conditions: small-molecule microarray, higher = more signal, called active from +8 up or from −8 down;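 also: probe is the protein aXip251-270 applied at 1 µg/mL to compound-printed slides; binding of probe to printed compounds measured as 667 nm fluorescence plus signal to noise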
[3] = probe aNOTCH3 binding on compound microarray – biochemical, small-molecule microarray, 635/667 nm fluorescence, primary screen (AID 1120); conditions: higher = more signal;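 also: probe is a biotin-tagged antibody raised against NOTCH3 rather than NOTCH3 protein; score merges spot fluorescence near 667 nm with spot signal to noise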
[4] = probe aNOTCH2 binding on compound microarray – biochemical, small-molecule microarray, 635/667 nm fluorescence, primary screen (AID 1121); conditions: higher = more signal;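 also: score merges feature fluorescence read at 667 nm with its signal to noise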
[5] = target: Carbonic anhydrase 2 (Homo sapiens) (UniProt P00918); experiment: compounds binding carbonic anhydrase 2 – biochemical, small-molecule microarray, Alexa647-labelled CAII, profiling panel (AID 1122); conditions: CAII-A647 binding fluorescence, higher = more signal
[6] = COS7 lysate on small-molecule microarray, probe aHis, 635 nm (AID 1123); conditions: COS7 cell lysate, fluorescence, higher = more signal;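 also: z-score combines 667nm fluorescence intensity with signal-to-noise per printed compound spot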
[7] = probe aLAP1 signal on lysate-treated microarray – cell lysate, small-molecule microarray, COS7 lysate, primary screen (AID 1124); conditions: probe aLAP1, fluorescence, higher = more signal;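 also: lysate comes from COS7 cells expressing LAP1 and is applied at 0.3 µg/mL; score merges spot fluorescence near 667 nm with signal-to-noise over triplicate slides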
[8] = tested on: Sam68 (KHDRBS1); experiment: compounds binding KHDRBS1 protein – biochemical, small-molecule microarray, 635 nm fluorescence, primary screen (AID 1125); conditions: higher = more signal;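 also: score merges 667 nm channel intensity with signal to noise over triplicate slides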
[9] = tested on: Chordin-like protein 2 (CHRDL2); experiment: compounds binding chordin-like 2 – biochemical, small-molecule microarray, 635 nm fluorescence, primary screen (AID 1126); conditions: fluorescence 635 nm, higher = more signal;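 also: printed compound slides probed with Chrdl2 protein at 4 µg/mL for 1 h at 4 C; score merges 667 nm emission intensity with signal to noise over three replicate slides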
[10] = target: Concanavalin-A (Canavalia ensiformis) (UniProt P02866); experiment: compounds binding concanavalin A lectin – biochemical, small-molecule microarray, Alexa647 label, 635 nm, artefact control for SMM control protein annotation, primary screen (AID 1127); conditions: ConA-A647 binding fluorescence, higher = more signal;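 also: z combines 667 nm emission intensity with signal-to-noise across three replicate slides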
Chain of Concanavalin-A (Canavalia ensiformis) (P02866 whole entry, looked up): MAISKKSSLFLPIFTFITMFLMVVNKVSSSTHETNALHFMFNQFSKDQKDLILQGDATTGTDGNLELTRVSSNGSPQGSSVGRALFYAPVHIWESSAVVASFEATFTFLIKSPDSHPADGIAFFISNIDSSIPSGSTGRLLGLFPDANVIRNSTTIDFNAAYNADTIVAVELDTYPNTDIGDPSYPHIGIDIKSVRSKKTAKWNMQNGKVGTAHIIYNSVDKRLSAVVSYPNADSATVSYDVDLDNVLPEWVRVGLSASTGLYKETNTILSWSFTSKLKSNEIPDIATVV

[11] = compounds binding Alexa647 anti-His antibody – biochemical, small-molecule microarray, 635 nm fluorescence, artefact control for SMM control protein annotation, primary screen (AID 1128); conditions: higher = more signal;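 also: score merges feature fluorescence with signal-to-noise for each printed compound spot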
[12] = tested on: Human papillomavirus type 1a E7 protein (residues 1-88); experiment: HPV1a E7 small-molecule binders, primary screen, biochemical, small-molecule microarray, residues 1-88, 635 nm (AID 1129); conditions: small-molecule microarray binding, fluorescence 635 nm; higher = more signal
[13] = target: Focal adhesion kinase 1 (Homo sapiens) (UniProt Q05397); experiment: PTK2 protein binding on printed compound slides – biochemical, small-molecule microarray, 635/667 nm fluorescence, BSA, DTT, primary screen (AID 1130); conditions: 635 nm fluorescence, higher = more signal;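 also: composite of spot emission at 667 nm and signal to noise over triplicate slides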
Chain of Focal adhesion kinase 1 (Homo sapiens) (Q05397 whole entry, looked up): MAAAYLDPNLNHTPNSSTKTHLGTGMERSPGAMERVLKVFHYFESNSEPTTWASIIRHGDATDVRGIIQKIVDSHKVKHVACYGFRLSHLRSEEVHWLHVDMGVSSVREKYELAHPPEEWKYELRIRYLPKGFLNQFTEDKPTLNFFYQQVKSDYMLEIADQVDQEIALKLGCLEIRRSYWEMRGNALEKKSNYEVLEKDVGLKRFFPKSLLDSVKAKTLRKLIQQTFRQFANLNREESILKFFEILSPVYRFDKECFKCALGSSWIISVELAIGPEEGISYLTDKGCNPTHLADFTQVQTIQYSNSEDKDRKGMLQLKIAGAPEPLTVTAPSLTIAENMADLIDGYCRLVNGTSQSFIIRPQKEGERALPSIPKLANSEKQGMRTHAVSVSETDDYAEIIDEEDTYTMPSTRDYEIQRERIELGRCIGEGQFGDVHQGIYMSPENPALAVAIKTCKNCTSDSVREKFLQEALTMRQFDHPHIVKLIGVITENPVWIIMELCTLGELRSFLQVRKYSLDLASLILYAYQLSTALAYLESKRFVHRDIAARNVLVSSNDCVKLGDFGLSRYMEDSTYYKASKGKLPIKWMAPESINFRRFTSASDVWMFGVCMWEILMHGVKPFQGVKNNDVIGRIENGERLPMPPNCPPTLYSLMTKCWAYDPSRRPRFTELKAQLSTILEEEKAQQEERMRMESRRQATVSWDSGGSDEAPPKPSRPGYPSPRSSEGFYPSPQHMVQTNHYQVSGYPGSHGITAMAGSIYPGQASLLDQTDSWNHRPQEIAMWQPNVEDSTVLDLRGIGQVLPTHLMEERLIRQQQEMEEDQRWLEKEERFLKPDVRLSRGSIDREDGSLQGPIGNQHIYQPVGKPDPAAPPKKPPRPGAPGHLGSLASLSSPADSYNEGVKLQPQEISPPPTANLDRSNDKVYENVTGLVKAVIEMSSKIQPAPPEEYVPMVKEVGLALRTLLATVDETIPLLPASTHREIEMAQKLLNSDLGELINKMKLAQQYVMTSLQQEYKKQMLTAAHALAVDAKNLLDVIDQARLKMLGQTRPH

[14] = tested on: Fibrinogen (Alexa647-labelled); experiment: Alexa647-fibrinogen binding to printed small molecules – biochemical, small-molecule microarray, 635/667 nm fluorescence, artefact control for SMM control-protein annotation, profiling panel (AID 1131); conditions: fibrinogen-A647 binding fluorescence, higher = more signal;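 also: z-score merges 667 nm fluorescence with per-spot signal-to-noise over triplicate slides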
[15] = target: Follistatin (Homo sapiens) (UniProt P19883); experiment: FST protein binding to printed compounds – biochemical, small-molecule microarray, 635/667 nm fluorescence, primary screen (AID 1132); conditions: 635 nm fluorescence, higher = more signal
Chain of Follistatin (Homo sapiens) (P19883 whole entry, looked up): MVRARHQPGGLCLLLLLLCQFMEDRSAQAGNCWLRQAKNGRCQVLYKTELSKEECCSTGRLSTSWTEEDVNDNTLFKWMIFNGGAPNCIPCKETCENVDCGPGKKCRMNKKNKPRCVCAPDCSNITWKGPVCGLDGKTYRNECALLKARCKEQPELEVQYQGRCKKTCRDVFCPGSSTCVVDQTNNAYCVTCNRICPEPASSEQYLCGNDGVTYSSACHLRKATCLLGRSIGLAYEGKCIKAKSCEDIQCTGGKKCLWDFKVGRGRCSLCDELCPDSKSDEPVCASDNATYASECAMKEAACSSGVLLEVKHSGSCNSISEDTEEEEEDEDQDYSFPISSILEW

[16] = target: Fibroblast growth factor 2 (Homo sapiens) (UniProt P09038); experiment: basic fibroblast growth factor binding to printed compounds – biochemical, small-molecule microarray, 635/667 nm fluorescence, primary screen (AID 1133); conditions: FGF2, fluorescence 635/667, higher = more signal
Chain of Fibroblast growth factor 2 (Homo sapiens) (P09038 whole entry, looked up): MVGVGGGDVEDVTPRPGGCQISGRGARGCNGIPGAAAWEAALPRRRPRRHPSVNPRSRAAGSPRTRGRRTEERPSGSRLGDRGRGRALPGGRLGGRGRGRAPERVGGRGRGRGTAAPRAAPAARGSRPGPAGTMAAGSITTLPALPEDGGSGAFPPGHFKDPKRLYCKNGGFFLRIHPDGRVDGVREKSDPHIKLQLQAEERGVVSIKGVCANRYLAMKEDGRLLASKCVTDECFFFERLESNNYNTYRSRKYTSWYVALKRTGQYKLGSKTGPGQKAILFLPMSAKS

[17] = JC-1 mitochondrial potential readout, lung cancer cells – cell-based, A549, JC-1 fluorescence, basal, 24 h, 100 nL, profiling panel (AID 1138); conditions: higher = more signal;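 also: A549 lung adenocarcinoma cells under basal conditions with no added stimulus; test concentration not given here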
[18] = tested on: Lefty1; experiment: Lefty1 protein binding to printed compounds – biochemical, small-molecule microarray, 635/667 nm fluorescence, primary screen (AID 1139); conditions: fluorescence 635/667, higher = more signal
[19] = tested on: wheat germ agglutinin (Triticum aestivum), Alexa647-labelled; experiment: Alexa647-WGA lectin binding to printed small molecules – biochemical, small-molecule microarray, 635/667 nm fluorescence, artefact control for SMM control-protein annotation, profiling panel (AID 1140); conditions: WGA-A647 binding, 635 nm fluorescence, higher = more signal;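 also: score merges 667 nm feature emission with signal to noise over triplicate slides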
[20] = target: Luciferin 4-monooxygenase (Photinus pyralis) (UniProt P08659); experiment: inhibition of purified Photinus pyralis luciferase – biochemical, luminescence, purified enzyme, 2006 set, primary screen (AID 1141); conditions: purified firefly luciferase, SteadyGlo luminescence, 30 min; higher = more signal, called active from +8 up or from −8 down;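 also: cell-free assay with purified firefly luciferase at 100 ng per well in PBS; test concentration not given here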
Chain of Luciferin 4-monooxygenase (Photinus pyralis) (P08659 whole entry, looked up): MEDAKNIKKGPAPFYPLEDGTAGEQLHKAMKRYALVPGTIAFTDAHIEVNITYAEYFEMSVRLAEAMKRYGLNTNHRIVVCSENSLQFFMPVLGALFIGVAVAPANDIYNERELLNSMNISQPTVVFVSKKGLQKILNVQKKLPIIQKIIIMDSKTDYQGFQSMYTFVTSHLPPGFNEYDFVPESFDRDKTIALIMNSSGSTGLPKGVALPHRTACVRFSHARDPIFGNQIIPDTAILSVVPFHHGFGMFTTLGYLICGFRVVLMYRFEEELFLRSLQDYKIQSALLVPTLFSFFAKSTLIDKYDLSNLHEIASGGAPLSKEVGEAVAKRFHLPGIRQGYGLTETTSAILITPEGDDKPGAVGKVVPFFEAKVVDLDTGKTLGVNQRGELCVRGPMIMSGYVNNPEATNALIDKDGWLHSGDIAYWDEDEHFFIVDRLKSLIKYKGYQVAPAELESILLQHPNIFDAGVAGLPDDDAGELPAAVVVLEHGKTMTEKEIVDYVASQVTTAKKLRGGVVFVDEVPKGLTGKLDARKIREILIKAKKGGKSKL

| Structure (SMILES) | composite z-score [1] | composite Z-score [2] | composite z-score [3] | composite z-score [4] | composite z-score [5] | composite z-score [6] | composite z-score [7] | composite z-score [8] | composite z-score [9] | composite z-score [10] | composite z-score [11] | composite z-score [12] | composite z-score [13] | composite z-score [14] | composite z-score [15] | composite z-score [16] | z-score [17] | composite z-score [18] | composite z-score [19] | z-score [20] |
| --- | --- | --- | --- | --- | --- | --- | --- | --- | --- | --- | --- | --- | --- | --- | --- | --- | --- | --- | --- | --- |
| CC(C)(C)OC(=O)CC[C@]1(C(=O)NCCN2CCOCC2)N=C(c2ccc(OCCCO)cc2)O[C@H]1c1ccccc1N=[N+]=[N-] | 0.942 | 0.489 (inactive) | 0.286 | 0.0684 | 0.82 | 3.05 | 1.22 | 1.31 | 0.186 | 0.373 | 2.11 | 1.15 | 0.782 | 1.04 | 0.283 | -0.104 | 0.669 | -0.595 | 1.33 | -10.8 (active) |
| O=C1O[C@@H](c2ccccc2)[C@@H](c2ccccc2)N2[C@@H](c3ccccc3OCCO)[C@]3(C(=O)Nc4ccccc43)[C@@H](C(=O)NC[C@H](O)c3ccccc3)[C@H]12 | 0.641 | -0.0662 (inactive) | -0.213 | -0.14 | 0.586 | 1.32 | 0.487 | 0.9 | -1.15 | 0.196 | -0.27 | 1.19 | 0.682 | -0.0424 | -0.185 | -0.452 | 0.171 | -0.373 | -0.545 | 0.0121 (inactive) |
| COc1ccc(C#Cc2ccc3c(c2)[C@]2(C(=O)N3)[C@H](C(=O)N3CCc4cc(OC)c(OC)cc4C3)[C@H]3C(=O)O[C@H](c4ccccc4)[C@H](c4ccccc4)N3[C@@H]2c2ccc(O)cc2)cc1 | 0.845 | 1.1 (inactive) | 0.0562 | 0.0397 | 0.432 | 1.46 | -0.0296 | 1.3 | 0.137 | 1.13 | 1.5 | 1.2 | 0.735 | 0.924 | 0.896 | 0.465 | -1.47 | 0.374 | 0.0376 | -0.716 (inactive) |
| CO[C@H]1O[C@H](CO)[C@@H](OC(=O)Nc2ccccc2-c2ccccc2)[C@H](OC(=O)Nc2ccc3c(c2)OCO3)[C@@H]1OC(=O)Nc1ccc2c(c1)OCO2 | 0.508 | 0.151 (inactive) | 0.389 | -0.0684 | 0.735 | 2.47 | 0.335 | 1.3 | 0.517 | 0.921 | 0.971 | 1.27 | 0.485 | 0.991 | 1.24 | 0.853 | 1.56 | 1.16 | 0.412 | -7.93 (inactive) |
| [N-]=[N+]=Nc1ccccc1[C@@H]1OC(c2ccc(OCCCO)cc2)=N[C@]1(CCS(=O)(=O)c1ccccc1)C(=O)NCCN1CCOCC1 | 0.734 | 0.131 (inactive) | 0.178 | -0.0267 | 0.485 | 2.71 | 0.21 | 1.29 | -0.22 | 0.478 | 0.903 | 1.28 | -0.018 | 0.962 | 1.14 | -0.29 | -0.377 | 0.393 | 1.04 | -8.81 (active) |
